For this assay, the target named is Calcium and integrin-binding protein 1 (Homo sapiens) (UniProt Q99828). The experiment in a line: Primary qHTS for Identification of Calcium Integrin Binding Protein 1 (CIB1) Competitor (AID 1508620). Further: top concentration of the series differs between compounds. Particulars: CIB1-GST / FITC-alphaIIb peptide fluorescence polarization; series mostly up to 114 µM. In a few lines: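 Fluorescence polarization competition: GST-tagged CIB1 (1 uM final) preincubated with compound 15 min at room temperature, then FITC-labelled alphaIIb peptide (100 nM final) added. After 15 min at room temperature, polarization read at Ex 480/Em 540.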
Calcium and integrin-binding protein 1 (Homo sapiens), sequence (Q99828 whole entry, looked up): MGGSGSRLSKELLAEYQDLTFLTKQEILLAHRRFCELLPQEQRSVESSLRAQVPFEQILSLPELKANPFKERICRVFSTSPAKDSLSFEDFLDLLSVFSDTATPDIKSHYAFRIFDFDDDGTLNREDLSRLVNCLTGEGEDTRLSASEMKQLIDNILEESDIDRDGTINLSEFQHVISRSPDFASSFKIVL
(In general: qHTS replaces the single test concentration by a dilution series.)

Results filed as inconclusive are left out. Where a call stands in place of a potency, no number is given. Active and inactive are the calls of the source. The call rests on the fitted dose curve; in most records, active means well fitted inhibition curve with a large enough effect; inconclusive means small, poorly fitted or top-dose-only effect; inactive means flat fitted curve, though single readings scatter.

For the molecule `CC1(C)CCCC2(C)C1CC(=O)C13CC(CCC12)C(O)(CO)C3` (stereo not drawn), the Potency result is “inactive”.
The value for `O=C(NCc1ccc(F)cc1)C(=O)c1c[nH]c2ccccc12` was “inactive”; that for `O=C(O)[C@H](Cc1ccc(Nc2nccc3ccncc23)cc1)NC1=C(Br)C(=O)C12CCCCC2` was “inactive”.
For `CC(C)C(CO)Nc1nc(Nc2ccc(C(=O)O)c(Cl)c2)c2ncn(C(C)C)c2n1` (stereo not drawn), the Potency entry is “inactive”.
With `CC(=O)O[C@H]1[C@@H](O)[C@H](O[C@H]2[C@@H]3C=CO[C@@H](O[C@H]4O[C@@H](CO)[C@H](O)[C@@H](O)[C@@H]4O)[C@@H]3[C@@]3(CO)O[C@@H]23)O[C@@H](C)[C@@H]1OC(=O)/C=C/c1ccccc1`, the Potency result was “inactive”.
The value for `NC(=O)c1cccc2cn(-c3ccc(C4CCCNC4)cc3)nc12` (stereo not drawn) was “inactive”.
For the molecule `Cc1c(C(=O)Nc2ccc(N3CC(C)OC(C)C3)nc2)cccc1-c1ccc(OC(F)(F)F)cc1` (stereo not drawn), the Potency result is “inactive”.
With `C=CC(C)(C)C12C=C(OC)C(=O)N3C(C(C)C)C(=O)NC31N(OC)c1ccccc12` (stereo not drawn), the Potency entry was “inactive”.
The value for `CC1C=CC2CCCCC2C1CCC1CC(O)CC(=O)O1` (stereo not drawn) was “inactive”.
For the molecule `C[C@H](C/C=C/C(C)(C)O)[C@H]1CC[C@@]2(C)[C@@H]3[C@@H](O[C@@H]4O[C@H](CO)[C@@H](O)[C@H](O)[C@H]4O)C=C4C(CC[C@H](O)C4(C)C)[C@]3(C=O)CC[C@]12C` (stereo partly drawn), the Potency entry was “inactive”.
The same measure for `COc1cccc(C(=O)N2CCN(C(=O)COc3cccc(C)c3)CC2)c1OC`: “inactive”; for `O=C1NC(Cc2c[nH]c3ccccc23)C(=O)NC1Cc1cnc[nH]1` (stereo not drawn): “inactive”; for `N[C@@]1(C(=O)O)CC[C@H]2[C@H](C(=O)O)[C@H]21`: “inactive”.

These data come from PubChem BioAssay (NCATS).
